An excerpt weighted towards active compounds, which were near 0.71% of everything screened.
TR SRC2 fluor cs: alters Texas Red total fluorescence, flagging assay interference; Potency, µM (titrated, usually from 106 µM); 280,000 tested, 0.29% active; AID 1479; TRb/SRC2 Texas Red total fluorescence interference; active = well fitted curve in either direction with a large enough effect; inconclusive = small, poorly fitted or top-dose-only effect
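Human TRb ligand-binding domain at 0.6 uM with 20 nM Texas Red SRC2 peptide in Tris buffer containing 1 uM T3 and 5% DMSO, incubated with compound 5 h at ambient temperature. Total fluorescence (555/632 nm) calculated as parallel + 2 × perpendicular.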
CBFb RUNX1 block: CBF-beta/RUNX1 interaction disruption. Q01196+Q13951. AlphaScreen CBFb-His/RUNX1-biotin binding, biochemical. Potency, µM (highest dose often 59.8 µM), usual class: inhibitors. 230,000 tested, under 10 active
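Read-out: AlphaScreen. Format: His-CBF-beta with biotinylated RUNX1 (30 nM each) preincubated 20 min, compound 15 min, Ni-chelate plus streptavidin beads 90 min; room temperature throughout.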
Epigenetic reg: epigenetic control regulation, reporter derepression | murine LDR cells, GFP reporter derepression, 30 h | Potency, µM (highest dose often 53.9 µM), hits mostly activators | 280,000 tested, 0.2% active | AID 1865; note: nearly all actives have a fitted effect of over 60% in size
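Readout is the number of GFP-expressing murine LDR cells, counted by cytometry following washing. Cells were treated with compound for 30 h at 37 C; the stably integrated CMV-GFP locus is normally silent.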
TRb-SRC2 inh: disrupts binding of human TR beta to SRC2; Potency, µM (doses to about 106 µM), hits mostly inhibitors; TRbeta-SRC2 peptide binding, fluorescence polarization; receptor liganded with 1 µM T3; 280,000 tested, 0.065% active; P10828; AID 1469; note: nearly all actives have a fitted effect of over 50% in size
Target sequence (P10828 whole entry, looked up): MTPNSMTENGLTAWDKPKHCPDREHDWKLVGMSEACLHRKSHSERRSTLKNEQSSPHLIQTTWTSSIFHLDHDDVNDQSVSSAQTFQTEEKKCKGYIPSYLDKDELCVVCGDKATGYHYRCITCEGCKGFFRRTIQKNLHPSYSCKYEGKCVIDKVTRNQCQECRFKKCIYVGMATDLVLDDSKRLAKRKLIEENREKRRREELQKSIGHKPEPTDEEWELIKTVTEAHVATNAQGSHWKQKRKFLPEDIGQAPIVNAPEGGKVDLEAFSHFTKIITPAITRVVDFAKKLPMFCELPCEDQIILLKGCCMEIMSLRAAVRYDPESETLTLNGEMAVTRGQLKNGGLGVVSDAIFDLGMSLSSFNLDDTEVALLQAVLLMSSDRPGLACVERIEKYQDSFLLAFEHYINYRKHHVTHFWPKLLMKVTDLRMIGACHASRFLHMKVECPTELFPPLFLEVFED
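Human TRb ligand-binding domain (0.6 uM) is mixed with 20 nM Texas Red SRC2 peptide and 1 uM T3; after compound addition and 5 hr at ambient temperature, polarization is measured and normalized to unbound and bound controls.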
RGS12 GoLoco inh: inhibitors of human Gai1-RGS12 GoLoco interaction (red fluorophore); P63096; Gai1:RGS12 GoLoco peptide FP, rhodamine, 10 min; Potency, µM (top dose mostly 61.6 µM), most hits filed as inhibitors; 230,000 tested, 0.44% active; active = well fitted inhibition curve with a large enough effect, not every such curve was filed as active; inactive = no such curve, though single readings can be large or run the other way; note: nearly all actives have a fitted effect of over 30% in size
Large screens that a line does not name were inactive; [ ] = dose if it differs, or a comment. Unless noted, calls come from the whole dose curve; as a rule, active = well fitted curve in the direction sought with a large enough effect; inconclusive = small, poorly fitted or top-dose-only effect, or another doubt; inactive = no such curve, though single readings can be large; an effect the other way counts as inactive or inconclusive.

CC(C)N1CC2=C(OC(N)=C(C#N)C2c2cccnc2)/C(=C/c2cccnc2)C1 (centres undefined)	TR SRC2 fluor cs 44.7µM[fluorescent], TRb-SRC2 inh 44.7µM
Cc1ccc(-n2nc(C(=O)Nc3ccc(F)cc3F)c3c4ccccc4n(C)c3c2=O)cc1	none (no result: CBFb RUNX1 block, RGS12 GoLoco inh)
CCC[N+](C)(C)C(C)C(OC(C)=O)c1ccccc1 (centres undefined)	RGS12 GoLoco inh 7.94µM
Cc1c(C(=O)Nc2ccc(-c3nc4cc(Cl)ccc4o3)cc2)oc2ccccc12	TR SRC2 fluor cs 112µM[quencher] (no result: CBFb RUNX1 block, RGS12 GoLoco inh)
COC(=O)Cc1ccc(NC(=O)C(c2ccccc2)c2ccccc2)cc1	none
CSc1ccc(/C=c2\s/c(=C\C(=O)C(C)(C)C)n(CC(=O)NCCC3=CCCCC3)c2=O)cc1	Epigenetic reg 20µM
CC(NC(=O)Nc1ccc(O)cc1)(C(F)(F)F)C(F)(F)F	TRb-SRC2 inh 35.5µM
Cc1noc(/C=C/c2ccc(-c3ccccc3Cl)o2)c1[N+](=O)[O-]	Epigenetic reg 7.08µM
CC(C)c1ccc(C(C)C)cc1	none (no result: CBFb RUNX1 block, Epigenetic reg, RGS12 GoLoco inh)
COC(=O)[C@@H](NC(=O)N1CCc2nc(-c3ccc(OC)cc3C)c3c(c2C1)CO[C@@H](c1ccccc1)C3)C(C)C	none (no result: Epigenetic reg)
c1ccc2sc(SSc3nc4ccccc4s3)nc2c1	RGS12 GoLoco inh 10µM (no result: Epigenetic reg)
CCN1CC2=C(OC(N)=C(C#N)C2c2ccccc2)/C(=C\c2ccccc2)C1 (centres undefined)	TR SRC2 fluor cs 44.7µM[fluorescent], TRb-SRC2 inh 44.7µM
CCOC(=O)c1cc2c(=O)n3ccccc3nc2n(Cc2ccco2)c1=NC(=O)c1cccc(Br)c1	none (no result: CBFb RUNX1 block, RGS12 GoLoco inh)
CCOC(=O)c1c(S(=O)(=O)NCC(=O)N2CCN(c3cccc(Cl)c3)CC2)c(C)n(C)c1C	TR SRC2 fluor cs 0.355µM[quencher] (no result: CBFb RUNX1 block, RGS12 GoLoco inh)
Cc1ccc(-c2nnc(SCC(=O)NCC3CCCO3)n2C)cc1 (centres undefined)	none
O=C(CC1NCCNC1=O)Nc1ccc(F)c(Cl)c1 (centres undefined)	none (no result: CBFb RUNX1 block, RGS12 GoLoco inh)
Cc1cc(=O)[nH]c2nnc(SCc3cccc(F)c3)n12	none (no result: CBFb RUNX1 block, RGS12 GoLoco inh)
COc1ccc(NC(=O)[C@@H](c2ccccc2)N2Cc3ccccc3C2=O)cc1OC	none (no result: CBFb RUNX1 block, RGS12 GoLoco inh)
CCOc1ccccc1Oc1nc(C)nc2c1oc1ccccc12	none (no result: CBFb RUNX1 block, RGS12 GoLoco inh)
Cc1c(C#N)c(NC(=O)C(C)C)n(Cc2ccccc2)c1C	none
CC1=[N+](C)c2c(ccc3cccnc23)C1(C)C	TR SRC2 fluor cs 11.2µM[fluorescent], Epigenetic reg inconclusive, TRb-SRC2 inh 25.1µM (no result: CBFb RUNX1 block)
Nc1nc(-c2c[nH]c3ccccc23)cs1	TR SRC2 fluor cs 35.5µM[fluorescent]
COCCN1C(=O)/C(=C/c2ccc(N3CCCC3)cc2)SC1=S	Epigenetic reg 3.55µM
O=[N+]([O-])/C(=C\Nc1ccccc1Cl)S(=O)(=O)c1ccccc1	none
